Drawing on PubChem BioAssay (NCI), this text covers growth for 8 molecules.

Among the test systems are SK-MEL-2 melanoma; EKVX NSCLC; SN12C renal; UO-31 renal; TK-10 renal; ACHN renal; CAKI-1 renal; A498 renal; CCRF-CEM leukemia; MOLT-4 leukemia; SR leukemia; RPMI-8226 leukemia; OVCAR-8 ovarian; OVCAR-5 ovarian; OVCAR-4 ovarian; SK-OV-3 ovarian; IGROV1 ovarian; OVCAR-3 ovarian; HS 578T breast; NCI/ADR-RES ovarian.
Experiment in all cases: NCI-60 one-dose screen, 48 h (100 = growth as untreated, 0 = no growth, -100 = all killed)
Details in all cases: 10 µM unless noted

Structures are written as SMILES. This is part of a sample that, as a whole, favours compounds with a hit. Of some 83,000 tested, about 20% had one in any assay.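 Cell lines were cultured in 96-well plates, exposed to a single compound concentration, and assessed for percent growth 48 hours later.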 Values without a mark were called inactive. The source made the active and inactive calls. Rule for the calls: active = growth percent below 10; inactive = the rest.

Turning to `Nc1c(C(=O)Nc2cccc(Cl)c2)sc2nc3c(cc12)CCCC3`, the growth in the assay on SK-MEL-2 melanoma was 86.6%; in the assay with EKVX NSCLC, 94.8%; in the assay on SN12C renal it was 97.6%; with UO-31 renal, 90.3%; in the assay with TK-10 renal, 85.1%; in the assay on ACHN renal, 94.4%. In addition, the growth is 91.3% in the assay with CAKI-1 renal; 87.6% in the assay with A498 renal; 87.1% in the assay on CCRF-CEM leukemia; 84.8% with MOLT-4 leukemia; 53.9% in the assay with SR leukemia; 93.6% with RPMI-8226 leukemia. Besides, the growth in the assay on OVCAR-8 ovarian was 93%; with OVCAR-5 ovarian, 93.4%; in the assay with OVCAR-4 ovarian, 90.9%; with SK-OV-3 ovarian, 96.2%; in the assay with IGROV1 ovarian, 106%; in the assay with OVCAR-3 ovarian it was 103%. The growth with HS 578T breast is 97.7%; in the assay with NCI/ADR-RES ovarian, 101%.
Consider `C=C(C)[C@@H]1CC[C@]2(C(N)=O)CC[C@]3(C)[C@H](CC[C@@H]4[C@@]5(C)CC[C@H](OCCC#N)C(C)(C)[C@@H]5CC[C@]43C)[C@@H]12`, for which the growth in the assay with SK-MEL-2 melanoma is 92.5%; in the assay on EKVX NSCLC, 90.4%; in the assay with SN12C renal it was 78.5%; in the assay with UO-31 renal, 75.8%; in the assay on TK-10 renal, 117%; with ACHN renal, 74.1%. The growth in the assay on CAKI-1 renal is 64.5%; in the assay with A498 renal, 116%; with CCRF-CEM leukemia, 78.9%; in the assay with MOLT-4 leukemia it was 70%; with SR leukemia it was 72.7%; with RPMI-8226 leukemia, 73.2%. Further, the growth was 86.9% in the assay on OVCAR-8 ovarian; 76.3% with OVCAR-5 ovarian; 93.2% in the assay on OVCAR-4 ovarian; 79.5% in the assay with SK-OV-3 ovarian; 90% in the assay with IGROV1 ovarian; 110% in the assay with OVCAR-3 ovarian. Besides, the results for the growth in the assay with HS 578T breast and in the assay on NCI/ADR-RES ovarian were 88.3% and 89%, respectively.
Take `COc1ccc(/C=C/C(=O)c2ccc(NC(=O)CSc3nc4c([nH]3)c(=O)n(C)c(=O)n4C)cc2)cc1OC`: the growth was 110% with SK-MEL-2 melanoma; 88.5% with EKVX NSCLC; 85.3% in the assay with SN12C renal; 90.8% in the assay on UO-31 renal; 97.9% in the assay with TK-10 renal; 94.4% in the assay with ACHN renal. In addition, the growth is 84.7% in the assay with CAKI-1 renal; 71.7% in the assay on A498 renal; 66% in the assay on CCRF-CEM leukemia; 72.4% with MOLT-4 leukemia; 36.6% with SR leukemia; 85.9% in the assay on RPMI-8226 leukemia. Further, the growth is 89.7% with OVCAR-8 ovarian; 83.9% in the assay on OVCAR-5 ovarian; 72.6% with OVCAR-4 ovarian; 102% in the assay with SK-OV-3 ovarian; 71.3% in the assay with IGROV1 ovarian; 70% in the assay on OVCAR-3 ovarian. Further, the growth was 81.3% with HS 578T breast and 96.1% in the assay on NCI/ADR-RES ovarian.
In the case of `Cc1ccc2nc(/C(C#N)=C(/CCCO)NC(Cc3ccccc3)C(=O)OCc3ccccc3)[nH]c(=O)c2c1` (stereo not given), the growth in the assay with SK-MEL-2 melanoma was 96.8%; with EKVX NSCLC, 95.6%; in the assay on SN12C renal, 103%; in the assay with UO-31 renal, 112%; in the assay on TK-10 renal, 126%; with ACHN renal, 107%. The growth in the assay with CAKI-1 renal is 90.2%; with A498 renal, 210%; with CCRF-CEM leukemia, 164%; with MOLT-4 leukemia, 112%; in the assay on SR leukemia, 92.3%; in the assay on RPMI-8226 leukemia, 114%. For the same molecule, the growth is 120% with OVCAR-8 ovarian; 89.2% in the assay with OVCAR-5 ovarian; 125% with OVCAR-4 ovarian; 106% with SK-OV-3 ovarian; 127% in the assay on IGROV1 ovarian; 110% with OVCAR-3 ovarian. Besides, the growth in the assay on HS 578T breast is 183%; in the assay with NCI/ADR-RES ovarian, 32.6%.
Regarding `O=C1Nc2c(C(=O)O)cccc2/C1=N/c1n[nH]c(=S)s1`, the growth with SK-MEL-2 melanoma was 98.8%; in the assay on EKVX NSCLC, 77.6%; in the assay on SN12C renal it was 93.4%; in the assay with UO-31 renal it was 69.9%; in the assay on TK-10 renal it was 117%; with ACHN renal, 78%. For the same molecule, the growth with CAKI-1 renal is 52%; with A498 renal it was 115%; with CCRF-CEM leukemia it was 88.7%; in the assay on MOLT-4 leukemia, 90%; in the assay on SR leukemia, 84.6%; with RPMI-8226 leukemia, 87.7%. Besides, the growth with OVCAR-8 ovarian was 91%; with OVCAR-5 ovarian, 98%; with OVCAR-4 ovarian, 87.9%; in the assay on SK-OV-3 ovarian, 85.7%; in the assay on IGROV1 ovarian, 83%; with OVCAR-3 ovarian, 99.1%. Moreover, the growth is 87% in the assay with HS 578T breast and 101% in the assay on NCI/ADR-RES ovarian.
In the case of `COc1cc2c(c(OC)c1OC)C(=O)CC(c1cccc(NC(=O)c3ccc(C#N)cc3)c1)O2` (stereo not given), the growth in the assay with SK-MEL-2 melanoma was 69%; in the assay on EKVX NSCLC, 83.8%; with SN12C renal, 83%; in the assay on UO-31 renal, 62.8%; in the assay on TK-10 renal it was 89.4%; with ACHN renal, 81.2%. Also, the growth with CAKI-1 renal is 77.1%; in the assay with A498 renal, 82.2%; with CCRF-CEM leukemia it was 25.3%; in the assay on MOLT-4 leukemia, 27%; in the assay on SR leukemia, 41.7%; with RPMI-8226 leukemia, 30.8%. In addition, the growth in the assay on OVCAR-8 ovarian is 40.9%; in the assay on OVCAR-5 ovarian, 101%; with OVCAR-4 ovarian it was 63%; in the assay on SK-OV-3 ovarian, 99.1%; in the assay with IGROV1 ovarian, 85.5%; in the assay with OVCAR-3 ovarian, 76.5%. Besides, the growth with HS 578T breast is 90.3%; in the assay on NCI/ADR-RES ovarian, 50.7%.
On to `CN(C)CCN1C(=O)c2cccc3c(/C=C/CN4C(=O)c5cccc6cccc(c56)C4=O)ccc(c23)C1=O`, for which the growth with SK-MEL-2 melanoma was 104%; in the assay on EKVX NSCLC it was 109%; in the assay on SN12C renal it was 79.9%; in the assay on UO-31 renal, 72%; in the assay on TK-10 renal, 121%; with ACHN renal, 72.7%. The growth in the assay on CAKI-1 renal was 91%; with A498 renal, 81.4%; in the assay on CCRF-CEM leukemia it was -44.1% (active); with MOLT-4 leukemia, 34.3%; in the assay with SR leukemia it was -16.4% (active); with RPMI-8226 leukemia it was -31.4% (active). In addition, the growth was -43.5% (active) with OVCAR-8 ovarian; -69% (active) with OVCAR-5 ovarian; -5.6% (active) in the assay on OVCAR-4 ovarian; 109% in the assay with SK-OV-3 ovarian; 89.4% with IGROV1 ovarian; 114% in the assay with OVCAR-3 ovarian. The growth is 82.6% in the assay on HS 578T breast and 24% with NCI/ADR-RES ovarian.
As for `c1nc2ccc(-c3cc4ccc5[nH]ncc5c4c4c3CCCC4)cc2[nH]1`, the growth is 43% in the assay on SK-MEL-2 melanoma; 93% in the assay with EKVX NSCLC; 76.4% with SN12C renal; 92.9% in the assay on UO-31 renal; 61.7% with TK-10 renal; 52.2% in the assay with ACHN renal. The growth was 54% with CAKI-1 renal; 49.9% in the assay on A498 renal; 31% with CCRF-CEM leukemia; 33.8% with MOLT-4 leukemia; 8.69% (active) with SR leukemia; 58.1% in the assay with RPMI-8226 leukemia. In addition, the growth with OVCAR-8 ovarian was 78.5%; in the assay with OVCAR-5 ovarian, 69.3%; in the assay on OVCAR-4 ovarian, 88%; in the assay on SK-OV-3 ovarian it was 50.2%; in the assay on IGROV1 ovarian it was 36%; with OVCAR-3 ovarian, 89.5%. Besides, the growth with HS 578T breast is 65.2%; in the assay with NCI/ADR-RES ovarian it was 110%.
